From PubChem BioAssay
VP16 counter = counter-screen for ROR gamma inhibitors: Gal4-VP16 reporter; Drosophila S2 Gal4-VP16 UAS-luciferase, luminescence, 20 h; Potency, µM (titrated, usually from 53.6 µM), for the others: at the top dose activity, negative = inhibition, hits mostly inhibitors; 310,000 tested, 3.5% active; AID 2546;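 also: Gal4-VP16 expression switched on by copper sulfate through the metallothionein promoter; nearly all actives have a fitted effect of over 50% in size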
DT40 TDP1 no CPT = qHTS for Inhibitors of human tyrosyl-DNA phosphodiesterase 1 (TDP1): qHTS in cells in absence of CPT; DT40 Tdp1-/- hTDP1 cells, no CPT, ATP luminescence, 48 h; Potency, µM (top dose mostly 46.2 µM), without a hit: at the highest dose activity change, negative = growth inhibition, usual class: inhibitors; 420,000 tested, 15% active; also: nearly all actives have a fitted effect of over 55% in size
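No-CPT arm: Tdp1-/-;hTDP1 DT40 cells (400/well) plus compounds, incubated ≥48 hr at 37 °C. Readout CellTiter-Glo luminescence.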
RORg inh = inhibitors of mouse ROR gamma transcriptional activity; P51450; Potency, µM (top dose mostly 53.6 µM), for inactives: top-dose activity change, negative = inhibition, hits mostly inhibitors; Drosophila S2 Gal4-RORgamma UAS-luciferase reporter, 20 h; AID 2551; 310,000 tested, 5.4% active; also: nearly all actives have a fitted effect of over 60% in size
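Drosophila Schneider cells stably carrying a metallothionein-driven Gal4 DBD–ROR gamma fusion and a UAS-Photinus luciferase reporter were exposed to compound for 1 hr, then induced with copper sulfate (700 uM final) for 20 hr at ambient temperature before luminescence reading.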
DT40 TDP1 CPT = growth inhibition of DT40 Tdp1-/-;hTDP1 cells with camptothecin (screen for TDP1 inhibitors). chicken DT40 Tdp1-/-;hTDP1 cells + 20 nM CPT, ATP luminescence, 48 h. Potency, µM (doses to about 46.2 µM), for inactives: at the top dose activity change, negative = growth inhibition, hits mostly inhibitors. 420,000 tested, 12% active. AID 686979; also: nearly all actives have a fitted effect of over 55% in size
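Chicken DT40 Tdp1-/- cells complemented with human TDP1, 400 cells/well, exposed to compounds plus 20 nM camptothecin for at least 48 h at 37 C; viability read as ATP content by CellTiter-Glo luminescence.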
ELG1 repair inh = blocks ELG1-dependent DNA repair in HEK293T cells; HEK293T ELG1-luciferase reporter, luminescence, 16 h; DNA damage induced by 5-fluorouridine; Potency, µM (doses to about 46.1 µM), for inactives: top-dose activity change, negative = inhibition, hits mostly inhibitors; 330,000 tested, 2.3% active; AID 504467; also: nearly all actives have a fitted effect of over 55% in size
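In this reporter screen, reduction of luminescence relative to DMSO vehicle indicated activity. Compounds and 5-fluorouridine were added together to 2,000 cells per well, incubated for 16 hr at 37 °C, then developed with ONE-Glo.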
12-LOX inh = ALOX12 (human) lipoxygenase inhibition; AID 1671190; Potency, µM (top dose mostly 108 µM), for the others: at the top dose activity change, negative = inhibition, hits mostly inhibitors; purified 12hLO, xylenol orange hydroperoxide absorbance; 580,000 tested, 1.1% active; P18054
Target sequence (P18054 whole entry, looked up): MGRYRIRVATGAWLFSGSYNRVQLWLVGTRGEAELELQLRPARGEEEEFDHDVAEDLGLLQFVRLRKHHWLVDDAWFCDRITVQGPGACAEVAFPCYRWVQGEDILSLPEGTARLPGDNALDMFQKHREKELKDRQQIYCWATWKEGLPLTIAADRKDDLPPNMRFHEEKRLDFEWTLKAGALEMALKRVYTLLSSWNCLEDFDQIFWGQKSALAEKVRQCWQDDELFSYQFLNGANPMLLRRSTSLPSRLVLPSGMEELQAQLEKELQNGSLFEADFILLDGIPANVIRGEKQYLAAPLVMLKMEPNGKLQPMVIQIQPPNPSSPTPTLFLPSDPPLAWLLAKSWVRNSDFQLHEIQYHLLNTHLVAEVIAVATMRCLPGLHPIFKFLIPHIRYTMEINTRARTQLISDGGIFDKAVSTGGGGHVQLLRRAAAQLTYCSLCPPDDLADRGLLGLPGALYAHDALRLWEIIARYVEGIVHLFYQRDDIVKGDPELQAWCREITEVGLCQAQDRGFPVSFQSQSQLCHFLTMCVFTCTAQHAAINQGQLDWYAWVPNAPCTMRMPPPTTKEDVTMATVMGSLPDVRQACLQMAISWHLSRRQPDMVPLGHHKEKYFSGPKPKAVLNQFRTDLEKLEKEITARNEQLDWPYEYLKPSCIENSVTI
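Hydroperoxide product was detected by ferrous iron/xylenol orange as the 573 to 405 nm absorbance ratio. Arachidonic acid at 40 uM (final) was turned over for 30 min at room temperature by 150 nM human 12hLO, pH 7.0 Hepes buffer, after 15 min compound preincubation.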
* = called active by the depositor; i = inactive; ? = inconclusive; / = no result shown; [ ] = dose if it differs, or a comment. This is a sample that favours compounds with a hit; in the whole collection about 15% have one here. Calls follow the shape of the dose curve; as a rule, active = well fitted curve in the direction sought with a large enough effect; inconclusive = small, poorly fitted or top-dose-only effect, or another doubt; inactive = no such curve, though single readings can be large; an effect the other way counts as inactive or inconclusive. % is scaled to controls: 0 for no effect and ±100 for the full control effect; potency is read from the fitted curve at half-maximal effect.

SMILES	VP16 counter	DT40 TDP1 no CPT	RORg inh	DT40 TDP1 CPT	ELG1 repair inh	12-LOX inh
CCOC(=O)c1c(NC(=O)/C=C/C(=O)O)sc(C)c1-c1ccc(F)cc1	8.7%	?	?	?	10.2%	8.6%
COC(=O)c1sc2cc(C(F)(F)F)cnc2c1-c1cccnc1	-9.1%	-14.8%	-18.5%	1.0%	3.1%	0.0%
O=[N+]([O-])c1cc(Br)cc(/C=N/n2cnnc2)c1O	13.6%	?	8.3%	-26.2%	-16.2%	?
COc1ccc2nc(CO[C@H]3CN(Cc4ccc(S(C)(=O)=O)cc4)C[C@H]3F)[nH]c2c1	/	/	/	/	/	-29.7%[176 µM]
CCOC(=O)c1csc(NC(=O)CCSc2ccccc2)n1	-5.3%	-27.3%	28.2%	?	?	0.0%
NC(=O)c1c(NC(=O)CN2CCN(S(=O)(=O)c3ccccc3)CC2)sc2c1CCC2	/	18.4µM*	/	13µM*	?	-7.8%
CCc1ccc(N2C=C(C(=O)OC)C(c3cccc4ccccc34)C(C#N)=C2N)cc1 (stereo not given)	/	8.2µM*	/	13µM*	/	?
Cc1cc(C)cc(-n2ccnc2SCC(=O)Nc2ccc(C)c(Cl)c2)c1	/	18.4µM*	/	16.4µM*	/	-18.6%
Cc1ccc(C(=O)CCN2CCCCCC2)cc1	/	/	/	/	/	2.6%
CCN(CC)CCCNC(=O)C1CCN(c2ncnc3c2sc2cccc(F)c23)CC1	-4.6%	?	-2.1%	?	?	-1.1%
COc1ccc(-c2oc3cc(O[C@@H]4OC(CO)C(O)C(O)C4O)c(OC)c(O)c3c(=O)c2OC)cc1O (stereo not given in full)	0.7%	14.6µM*	?	?	/	/
COc1cc2cc(C#N)c(SCC(=O)N3CCOCC3)nc2cc1OC	6.0%	-36.5%	4.5%	-6.2%	-3.7%	-17.5%
Clc1ccc2nnnc(-c3ccccc3)c2c1	-19.9%	4.11µM*	?	3.26µM*	?	-18.0%
O=S(=O)(NCC1CCN(c2ccc(S(=O)(=O)N3CCOCC3)cc2)CC1)c1ccc(F)cc1	?	20.6µM*	?	23.1µM*	?	?
COc1cccc(CCc2nc(-c3nnn4c3COC(c3ccc(C)cc3)C4)no2)c1 (stereo not given)	/	/	/	/	/	27.8%
CCc1ccc(NC(=O)CSc2nccn2-c2ccc(F)cc2)cc1	/	-18.2%	/	?	/	-4.1%
O=C(Cn1c(COc2ccccc2)nc2ccccc21)Nc1cc(Cl)cc(Cl)c1	?	?	-16.4%[10 µM]	18.4µM*	3.4%	?
O=C1/C(=C/N(C(=O)c2ccco2)c2ccc(Br)cc2)Sc2ccccc21	12.6µM*	14.6µM*	35.5µM*	?	?	/
COc1ccc(NC(=O)c2ccc(NCCCN3CCOCC3)c([N+](=O)[O-])c2)cc1	4.1%	18.4µM*	1.1%	20.6µM*	3.4%	?
COc1ccc(CN(C)C(=O)c2cc(-c3ccccc3)nc3ccc(C)cc23)c(OC)c1	/	5.8µM*	/	5.8µM*	/	10.9%
O=C(Cc1cccs1)N1CCN(c2ncnc3c2nnn3-c2ccc(F)cc2)CC1	/	/	/	/	/	-5.8%
CCOc1ccc(-c2nc(CN3CCCC(O)C3)cs2)cc1OC (stereo not given)	/	/	/	/	/	24.6%
CCOc1cccc(C2c3c(-c4ccccc4O)n[nH]c3C(=O)N2Cc2ccncc2)c1 (stereo not given)	/	/	/	/	/	2.4%
CCn1c(-c2cc(Br)cc(OC)c2O)nc2cc(S(=O)(=O)N(C)C)ccc21	7.94µM*	?	3.55µM*	?	?	-0.3%
CCOc1ccccc1NC(=O)Cn1c(-c2ccc(F)cc2)nc(C)c(CCO)c1=O	/	/	/	/	/	13.3%
SMILES	VP16 counter	DT40 TDP1 no CPT	RORg inh	DT40 TDP1 CPT	ELG1 repair inh	12-LOX inh
O=C(Cc1cccc(C(F)(F)F)c1)NC1CCN(Cc2ccccc2)CC1	/	/	/	/	/	-1.1%
Cc1ccc(-c2noc(CSc3nnnn3C3CCCCC3)n2)cc1	-6.1%	?	25.7%	20.6µM*	-2.8%	-13.8%
COc1cc(Cl)cc(/C=N\NC(=O)c2ccc3c(c2)OCO3)c1O	/	-96.7%	/	?	/	?
CN(C)S(=O)(=O)c1cccc(NC(=O)CSc2ncnc3ccccc23)c1	-15.5%	18.4µM*	?	20.6µM*	?	18.8%
CCCNC(=O)c1ccc(NC(=O)c2ccc(Cl)cc2)cc1	/	/	/	/	/	19.0%
Cc1ccc2c(c1)COc1c3ccc(C(=O)O)cc3nn1-2	5.01µM*	-18.2%	2µM*	-16.7%	?	-1.6%
CC(C)C(=O)/C(C#N)=C\c1ccc(C#N)cc1	/	/	/	/	/	-15.8%
CN(C(=O)CSc1nnc(-c2cccs2)o1)C1CCS(=O)(=O)C1 (stereo not given)	-23.7%	-5.8%	-3.1%	8.0%	9.2%	4.2%
CNC(=O)N(C1=NCC(C)(C)S1)c1ccc(F)c(Cl)c1	8.0%	18.4µM*	2.7%	?	-7.4%	-6.9%
O=C(C(Cl)Cl)N1c2ccccc2OCC1c1ccccc1 (stereo not given)	?	14.6µM*	?	18.4µM*	-1.4%	0.0%
Cc1occc1C(=O)N/N=C/c1cccs1	-6.6%	-19.1%	?	-9.8%	?	8.0%[57.4 µM]
Cc1cc(/C=C2\NC(=O)NC2=O)c(C)n1-c1ccc(N2CCOCC2)cc1	1.4%	20.6µM*	26.6%	?	?	i
O=C(Cn1ccn2nc(-c3ccc(F)cc3)c(CO)c2c1=O)Nc1ccc2c(c1)OCO2	/	/	/	/	/	10.4%
CCOC(=O)c1c(NC(=O)Cc2cccs2)sc(C(=O)NC2CCCCC2)c1C	-6.1%	16.4µM*	0.4%	?	?	-17.2%
COc1ccc(CNC(=O)c2ccc(C3Nc4ccccc4S(=O)(=O)N3)cc2)cc1OC (stereo not given)	/	/	/	/	/	-25.4%
COc1ccc(S(=O)(=O)N(CCO)c2ccccc2CN(C)CC=Cc2ccc(Cl)cc2)cc1	14.1µM*	/	-40.5%	/	/	/
CCCc1c(C(=O)N/N=C/c2c[nH]c3ccccc23)nnn1-c1nonc1N	/	?	/	?	/	5.5%
Cc1cnc(C(=O)NC2C[C@H]3CC[C@@H](C2)N3C(=O)c2ccc(C)c(F)c2)cn1 (stereo not given in full)	/	/	/	/	/	35.9%
COc1cccc(C(=O)N2CCN(c3nc4cc(C)cc(C)c4cc3C#N)CC2)c1	/	16.4µM*	/	23.1µM*	/	?
CN1CCC(CNC(=O)Nc2csc3ccccc23)CC1	3.1%	-4.5%	26.3%	-13.1%	-6.5%	39.8µM*
